In the library only some 4.2% were active in any assay of this set; here they are far more common.
GDH-TPI counter-1: GDH-TPI coupling enzyme inhibitors, primary screen, artefact control for M. tuberculosis FBA inhibitor project, biochemical, absorbance, full deck | inhibition, % at 4.8 µM | GDH-TPI coupled enzyme counterscreen, NADH absorbance | hit rate 1.2% among 360,000
Mtb FBA inh: Mtb FBA enzyme inhibitors, primary screen, biochemical, fluorescence, strain H37Rv; AID 588726, 2011; hit rate 2.3% among 360,000; Fructose-bisphosphate aldolase (Mycobacterium tuberculosis (strain ATCC 25618 / H37Rv)), …; inhibition, % at 1 µM; purified M. tuberculosis FBA, fluorescence read-out; in the data active = inhibition above about 27%
RecA splice inh: Mtb RecA intein splicing inhibitors, primary screen, biochemical, fluorescence, HTS; Protein RecA (Mycobacterium tuberculosis (strain ATCC 25618 / H37Rv)), P9WHJ3; cell-free RecA intein splicing; inhibition, % (concentration not given with the values); hit rate 0.75% among 290,000; AID 2221, 2009; in the data active = inhibition above about 30%
Target sequence (P9WHJ3 whole entry, looked up, canonical isoform): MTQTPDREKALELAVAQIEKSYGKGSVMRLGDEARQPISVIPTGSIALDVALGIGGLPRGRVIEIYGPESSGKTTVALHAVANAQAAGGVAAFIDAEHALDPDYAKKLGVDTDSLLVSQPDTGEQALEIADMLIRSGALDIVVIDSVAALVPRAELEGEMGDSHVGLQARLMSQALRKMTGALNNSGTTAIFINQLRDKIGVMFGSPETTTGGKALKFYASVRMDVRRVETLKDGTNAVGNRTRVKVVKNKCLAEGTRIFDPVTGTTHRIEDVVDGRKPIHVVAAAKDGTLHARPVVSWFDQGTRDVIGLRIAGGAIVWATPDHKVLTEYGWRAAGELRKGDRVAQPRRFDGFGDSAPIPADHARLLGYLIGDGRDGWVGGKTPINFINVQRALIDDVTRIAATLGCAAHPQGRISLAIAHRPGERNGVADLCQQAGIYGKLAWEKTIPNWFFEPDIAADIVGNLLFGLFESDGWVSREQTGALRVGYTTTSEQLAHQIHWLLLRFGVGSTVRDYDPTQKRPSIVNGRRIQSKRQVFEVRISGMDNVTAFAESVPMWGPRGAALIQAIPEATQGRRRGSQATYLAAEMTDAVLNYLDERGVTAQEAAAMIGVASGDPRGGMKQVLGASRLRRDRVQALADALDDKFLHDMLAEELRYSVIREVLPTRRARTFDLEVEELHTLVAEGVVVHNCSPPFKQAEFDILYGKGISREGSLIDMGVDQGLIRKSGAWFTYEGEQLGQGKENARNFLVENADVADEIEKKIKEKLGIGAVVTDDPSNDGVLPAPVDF
Mtb bLac sens: beta-lactam sensitization of Mtb H37Rv, H37Rv | inhibition, % at 25 µM | M. tuberculosis H37Rv growth with meropenem, percent inhibition | hit rate 0.27% among 330,000; call rule not given here;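 also: growth measured after seven days incubation then overnight dye step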
CCHF vOTU inh: CCHFV vOTU protease inhibitors, primary screen, biochemical, Pep-AMC substrate, fluorescence | Crimean-Congo hemorrhagic fever virus L polyprotein viral ovarian tumor (vOTU) protease … | inhibition, % at 11.5 µM | hit rate 0.55% among 370,000
Mtb FBA confirm: M. tuberculosis aldolase blockers, biochemical, fluorescence, strain H37Rv, confirmation; shares compounds with Mtb FBA inh; purified M. tuberculosis FBA, fluorescence read-out; inhibition, % at 1 µM; hit rate 78% among 5,600; in the data active = inhibition above about 27%
GDH-TPI counter-2: GDH-TPI coupling enzyme inhibitors, artefact control for M. tuberculosis FBA inhibitor project, biochemical, fluorescence, high throughput; shares compounds with Mtb FBA inh; GDH-TPI coupled enzyme counterscreen; inhibition, % at 1 µM; hit rate 81% among 5,600; in the data active = inhibition above about 10%
A number is an active result. Rule as the data show it, unless noted: active = inhibition above about 30%; inactive = the rest.

How did CNc1cncc(-c2cc(OC)c(OC)c(OC)c2)n1 do in these assays?
GDH-TPI counter-1: inactive; Mtb FBA inh: 96.2; CCHF vOTU inh: inactive; Mtb FBA confirm: active; GDH-TPI counter-2: active

What do the screens show for `Cc1cc(C)nc(NS(=O)(=O)c2ccc(Br)cc2)n1`?
GDH-TPI counter-1: inactive; Mtb FBA inh: inactive; RecA splice inh: inactive; Mtb bLac sens: inactive; CCHF vOTU inh: inactive

How did CC1(C)Oc2ccc3ccc(=O)oc3c2CC1O (stereo not given) do in these assays?
GDH-TPI counter-1: inactive; Mtb FBA inh: 77.6; RecA splice inh: inactive; Mtb bLac sens: inactive; CCHF vOTU inh: inactive; Mtb FBA confirm: 80.5; GDH-TPI counter-2: 69.0

How did CC(C)N1CCCCC(NC(=O)Cc2ccccc2)C1=O (stereo not given) do in these assays?
CCHF vOTU inh: inactive

What do the screens show for `COc1ccc(NC(=O)NNC(=O)c2ccc3ccccc3c2O)cc1OC`?
GDH-TPI counter-1: inactive; Mtb FBA inh: 36; RecA splice inh: inactive; Mtb bLac sens: inactive; CCHF vOTU inh: inactive; GDH-TPI counter-2: active

What do the screens show for `CC1(C)CC(NC(=O)c2ccc(F)cc2)CC(C)(C)N1`?
GDH-TPI counter-1: inactive; Mtb FBA inh: inactive; CCHF vOTU inh: inactive

What do the screens show for `O=C(CSc1nnc(-c2ccccc2F)n1-c1ccccc1)c1ccc2ccccc2c1`?
CCHF vOTU inh: inactive

Results for CCCc1nc2oc3c(NCCCN(C)C)ncnc3c2c2c1CCCC2 ?
GDH-TPI counter-1: inactive; Mtb FBA inh: 61; RecA splice inh: inactive; Mtb bLac sens: inactive; CCHF vOTU inh: inactive; Mtb FBA confirm: active; GDH-TPI counter-2: active

Results for CCCCS(=O)(=O)N1CCCc2nc(-c3ccc(OC)cc3)ccc21 ?
CCHF vOTU inh: inactive

What do the screens show for `O=C(COc1ccc2ccc(=O)oc2c1)N1CCN(c2ccccc2)CC1`?
GDH-TPI counter-1: inactive; Mtb FBA inh: 27; RecA splice inh: inactive; Mtb bLac sens: inactive; CCHF vOTU inh: inactive; Mtb FBA confirm: 78; GDH-TPI counter-2: 53

How did Nc1c(C(=O)Nc2nccs2)sc2nc(-c3cccs3)cc(C(F)(F)F)c12 do in these assays?
GDH-TPI counter-1: inactive; Mtb FBA inh: 42; RecA splice inh: inactive; Mtb bLac sens: inactive; CCHF vOTU inh: inactive; Mtb FBA confirm: 39; GDH-TPI counter-2: 28

How did COc1ccc(-c2ccc(C(=O)NCC(C)C)c3occc23)c(C)c1 do in these assays?
GDH-TPI counter-1: inactive; Mtb FBA inh: 57.7; CCHF vOTU inh: inactive; Mtb FBA confirm: 166.4; GDH-TPI counter-2: 132.1

Results for COCCNC(=O)c1cc2c(=O)[nH]c3ccccc3c2s1 ?
GDH-TPI counter-1: inactive; Mtb FBA inh: 78; RecA splice inh: inactive; Mtb bLac sens: inactive; CCHF vOTU inh: inactive; Mtb FBA confirm: 102; GDH-TPI counter-2: 84

What do the screens show for `O=C(O)C(Oc1ccc2c3c(c(=O)oc2c1)CCC3)c1ccccc1` (stereo not given)?
GDH-TPI counter-1: inactive; Mtb FBA inh: 69; RecA splice inh: inactive; Mtb bLac sens: inactive; CCHF vOTU inh: inactive; Mtb FBA confirm: inactive; GDH-TPI counter-2: inactive

Results for CCCn1nc(NC(=O)C2CCCO2)c2cc3cccc(C)c3nc21 (stereo not given) ?
GDH-TPI counter-1: inactive; Mtb FBA inh: 37.3; RecA splice inh: inactive; Mtb bLac sens: inactive; CCHF vOTU inh: inactive; Mtb FBA confirm: 179.4; GDH-TPI counter-2: 149.1

What do the screens show for `Cc1ccc2cc3c(nc2c1)N(c1ccccc1)CC3`?
GDH-TPI counter-1: inactive; Mtb FBA inh: 47.2; RecA splice inh: inactive; Mtb bLac sens: inactive; CCHF vOTU inh: inactive; Mtb FBA confirm: inactive; GDH-TPI counter-2: inactive

Results for Cc1coc2c1c(C)cc1oc(=O)c(CC(=O)N[C@@H](C)C(=O)O)c(C)c12 ?
GDH-TPI counter-1: inactive; Mtb FBA inh: 38; RecA splice inh: inactive; Mtb bLac sens: inactive; CCHF vOTU inh: inactive; Mtb FBA confirm: active; GDH-TPI counter-2: active

Results for COc1ccc2[nH]c3c(c2c1)CCN[C@]31C(=O)N(c2ccccc2)c2ccccc21 ?
CCHF vOTU inh: inactive

Results for Cc1ccc(N=Cc2ccc(N(C)C)cc2)cc1C ?
GDH-TPI counter-1: inactive; Mtb FBA inh: inactive; RecA splice inh: inactive; Mtb bLac sens: inactive; CCHF vOTU inh: inactive

What do the screens show for `COc1ccc2c(c1)CN1C(=O)N(CC(C)C)S(=O)(=O)CC21` (stereo not given)?
CCHF vOTU inh: inactive

How did COC(=O)[C@]12C[C@H](CC(=O)NCc3cccc(C(F)(F)F)c3)C(=O)N(Cc3ccc(Cl)cc3Cl)C1=C[C@H](C(C)C)O[C@@H]2C1CC1 do in these assays?
CCHF vOTU inh: inactive

Results for O=C(O)CC1S/C(=N\N=C/c2ccccc2)N(c2ccc(O)cc2)C1=O (stereo not given) ?
GDH-TPI counter-1: inactive; Mtb FBA inh: inactive; RecA splice inh: inactive; Mtb bLac sens: inactive; CCHF vOTU inh: inactive

Results for C[C@]12Cc3ccccc3C1CC1=N[C@@H](c3ccccn3)O[C@@]13C[C@@H]2C(=O)N3C1CCN(Cc2ccccc2)CC1 (stereo not given in full) ?
CCHF vOTU inh: inactive

Results for CN(C)c1oc(/C=C/c2ccccc2)nc1C#N ?
GDH-TPI counter-1: inactive; RecA splice inh: inactive; Mtb bLac sens: inactive; CCHF vOTU inh: inactive

Results for Cc1cccc(C(=O)Nc2cc(=O)n(C)c(=O)n2C)c1 ?
GDH-TPI counter-1: inactive; Mtb FBA inh: inactive; RecA splice inh: inactive; Mtb bLac sens: inactive; CCHF vOTU inh: inactive

How did Cc1cccc(C)c1NC(=O)Cn1nnc(-c2ccncc2)n1 do in these assays?
CCHF vOTU inh: inactive

What do the screens show for `CCC(C)N(C(C)CC)S(=O)(=O)c1ccc2[nH]c(=O)oc2c1` (stereo not given)?
CCHF vOTU inh: inactive

What do the screens show for `CCC(=O)Nc1c(S(=O)(=O)c2ccccc2)c2nc3ccccc3nc2n1C(C)c1ccccc1` (stereo not given)?
GDH-TPI counter-1: inactive; Mtb FBA inh: 73; RecA splice inh: inactive; Mtb bLac sens: inactive; CCHF vOTU inh: inactive; Mtb FBA confirm: 73; GDH-TPI counter-2: 68

How did Nc1nnc(-c2cccc([N+](=O)[O-])c2)s1 do in these assays?
GDH-TPI counter-1: inactive; Mtb FBA inh: inactive; RecA splice inh: inactive; Mtb bLac sens: inactive; CCHF vOTU inh: inactive
